Molecules are shown by their SMILES.

Some test systems named below: HPK1; HUNK; ICK; IGF1R; INSRR; INSR; IRAK1; IRAK3; IRAK4; ITK.
Holding throughout (settings): concentration: 1 μM, replicates: in singlicate; n = 1
Another assay relates to T1, IKK-alpha.
T1 construct: gene CHUK

A further assay has as its system T2, IKK-beta.
T2 construct: gene IKBKB

The test system of a further assay is T3, IKK-epsilon.
T3 construct: gene IKBKE

Assay [1] deals with JAK1(JH1domain-catalytic).
In assay [2] the test system is JAK1(JH2domain-pseudokinase).
Assay [3] concerns JAK2(JH1domain-catalytic).
Assay [4] has as its system JAK3(JH1domain-catalytic).
A further assay concerns T4, JNK1.
T4 construct: gene MAPK8

The next assay has as its system T5, JNK2.
T5 construct: gene MAPK9

Another assay relates to T6, JNK3.
T6 construct: gene MAPK10
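Also: KINOMEscan kinase panel screen.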

For `CSc1ccc(-c2cc3ncnc(SCC(=O)O)c3s2)cc1`, the “%Inh” value is given as 0% with HPK1; 0% in the assay on HUNK; 0% in the assay with ICK; 2% in the assay with IGF1R; 6% with IKK-alpha; 0% in the assay on IKK-beta. The “%Inh” value in the assay with IKK-epsilon is 0%; in the assay with INSRR, 11%; in the assay on INSR, 0%; in the assay with IRAK1, 28%; in the assay on IRAK3 it was 0%; with IRAK4 it was 9%. The “%Inh” value in the assay with ITK came out at 0%; in assay [1] it was 1%; in [2], 0%; in assay [3], 0%; in [4], 0%; in the assay on JNK1, 5%. Further, the “%Inh” value in the assay on JNK2 is 10%; with JNK3, 0%.
For the compound `Cl.Oc1cccc(Nc2ccnc3cc(-c4ccncc4)ccc23)c1` [GW494601], the “%Inh” value stood at 37% in the assay on HPK1; 11% with HUNK; 0% in the assay on ICK; 13% in the assay on IGF1R; 23% with IKK-alpha; 0% in the assay on IKK-beta. The “%Inh” value in the assay with IKK-epsilon turned out to be 20%; in the assay with INSRR, 0%; in the assay with INSR it was 0%; in the assay with IRAK1, 22%; in the assay on IRAK3 it was 57%; in the assay with IRAK4, 1%. Also, the “%Inh” value in the assay on ITK is on record as 0%; in assay [1], 65%; in assay [2] it was 0%; in assay [3], 50%; in assay [4] it was 18%; in the assay on JNK1 it was 14%. The “%Inh” value in the assay with JNK2 is 37%; in the assay on JNK3 it was 21%.
Consider `CNc1ncnc2[nH]ncc12` [SKF-18355], for which the “%Inh” value in the assay on HPK1 is reported as 0%; in the assay on HUNK, 34%; with ICK, 0%; in the assay with IGF1R it was 0%; with IKK-alpha, 0%; in the assay on IKK-beta, 0%. The “%Inh” value is reported as 0% with IKK-epsilon; 0% with INSRR; 7% in the assay with INSR; 9% with IRAK1; 0% in the assay on IRAK3; 0% with IRAK4. Moreover, the “%Inh” value in the assay with ITK turned out to be 0%; in assay [1] it was 0%; in [2], 31%; in [3] it was 20%; in [4], 2%; in the assay with JNK1 it was 8%. Also, the figures for the “%Inh” value in the assay with JNK2 and in the assay with JNK3 were 1% and 0%, respectively.
Consider `COc1ccc(CNC(=O)NC2CCN(c3ccnc(Nc4ccc(OC)cc4)n3)C2)cc1` (centres unmarked) [GSK1379727], for which the “%Inh” value in the assay on HPK1 is reported as 38%; in the assay on HUNK, 0%; in the assay on ICK it was 0%; in the assay on IGF1R it was 0%; in the assay on IKK-alpha, 20%; in the assay with IKK-beta, 10%. Further, the “%Inh” value in the assay on IKK-epsilon stood at 12%; in the assay on INSRR, 0%; in the assay on INSR, 0%; in the assay with IRAK1, 28%; with IRAK3, 13%; in the assay on IRAK4, 4%. Also, the “%Inh” value in the assay with ITK is 7%; in assay [1] it was 16%; in [2], 0%; in assay [3], 20%; in [4], 0%; with JNK1 it was 32%. Besides, the “%Inh” value came out at 19% in the assay with JNK2 and 9% with JNK3.
For the compound `Cc1cn2c(=O)cc(N3CCOCC3)nc2n1Cc1cccc(Cl)c1Cl` [GSK2334006], the “%Inh” value with HPK1 is listed as 30%; in the assay on HUNK it was 9%; with ICK, 12%; in the assay with IGF1R, 0%; with IKK-alpha it was 7%; with IKK-beta, 18%. The “%Inh” value with IKK-epsilon is on record as 3%; in the assay on INSRR, 28%; in the assay with INSR, 0%; in the assay with IRAK1, 0%; in the assay with IRAK3, 13%; in the assay with IRAK4, 5%. Also, the “%Inh” value came to 14% with ITK; 2% in [1]; 0% in assay [2]; 2% in assay [3]; 0% in assay [4]; 18% in the assay with JNK1. Further, the “%Inh” value was found to be 16% with JNK2 and 6% in the assay on JNK3.
Turning to `N#Cc1c(N2CCOCC2)sc(-c2ccn[nH]2)c1-c1ccc(Cl)cc1`, the “%Inh” value came out at 0% in the assay with HPK1; 16% with HUNK; 24% in the assay on ICK; 0% in the assay on IGF1R; 10% in the assay on IKK-alpha; 25% in the assay with IKK-beta. Besides, the “%Inh” value in the assay with IKK-epsilon turned out to be 0%; in the assay on INSRR it was 0%; in the assay with INSR, 0%; with IRAK1 it was 20%; in the assay on IRAK3, 16%; in the assay on IRAK4 it was 1%. The “%Inh” value in the assay with ITK amounted to 6%; in assay [1], 0%; in assay [2], 29%; in assay [3], 22%; in [4] it was 0%; in the assay on JNK1 it was 40%. The “%Inh” value was 23% with JNK2 and 43% in the assay on JNK3.
Turning to `Fc1ccc(-c2ncn(CCCN3CCOCC3)c2-c2cccnc2)cc1` [SB-211743], the “%Inh” value with HPK1 was found to be 0%; with HUNK, 44%; in the assay on ICK, 0%; in the assay with IGF1R, 0%; in the assay with IKK-alpha, 0%; in the assay on IKK-beta it was 0%. Moreover, the “%Inh” value with IKK-epsilon stood at 6%; with INSRR, 8%; with INSR it was 4%; with IRAK1, 0%; in the assay on IRAK3, 64%; in the assay on IRAK4 it was 0%. Moreover, the “%Inh” value was 0% with ITK; 20% in assay [1]; 38% in [2]; 21% in [3]; 0% in assay [4]; 26% in the assay with JNK1. In addition, the “%Inh” value in the assay on JNK2 and in the assay on JNK3 was 0% each time.
Regarding `CN1c2ccc(CNc3ccc(F)cc3)cc2-c2c(cnn2C)S1(=O)=O`, the “%Inh” value is 17% with HPK1; 34% with HUNK; 0% in the assay on ICK; 0% in the assay on IGF1R; 0% in the assay on IKK-alpha; 0% in the assay on IKK-beta. Besides, the “%Inh” value in the assay with IKK-epsilon, in the assay on INSRR, with INSR, in the assay on IRAK1, in the assay with IRAK3 and with IRAK4 was 0% throughout. Further, the “%Inh” value in the assay with ITK was found to be 0%; in assay [1], 2%; in assay [2], 20%; in [3], 0%; in assay [4], 0%; in the assay on JNK1 it was 0%. The “%Inh” value with JNK2 and in the assay with JNK3 was 0% throughout.
Consider `Cc1c(Cn2c(C)nn3c(=O)cc(N4CCOC(C)C4)nc23)cccc1C(F)(F)F` (centres unmarked) [GSK2344444], for which the “%Inh” value in the assay on HPK1 is listed as 9%; in the assay on HUNK it was 0%; in the assay on ICK, 0%; with IGF1R, 7%; in the assay on IKK-alpha, 12%; in the assay on IKK-beta, 18%. For the same compound, the “%Inh” value in the assay with IKK-epsilon is given as 5%; in the assay with INSRR, 3%; in the assay with INSR, 17%; in the assay on IRAK1, 0%; with IRAK3, 0%; in the assay with IRAK4 it was 13%. In addition, the “%Inh” value turned out to be 7% in the assay with ITK; 2% in assay [1]; 0% in assay [2]; 19% in assay [3]; 38% in assay [4]; 0% in the assay with JNK1. The “%Inh” value worked out at 8% in the assay with JNK2 and 2% in the assay on JNK3.
Turning to `N#Cc1ccc(-c2cc(-c3c[nH]nc3-c3ccccn3)ccn2)cc1` [GW693028], the “%Inh” value stood at 38% in the assay on HPK1; 0% in the assay on HUNK; 11% with ICK; 22% in the assay on IGF1R; 25% in the assay on IKK-alpha; 19% with IKK-beta. Further, the “%Inh” value with IKK-epsilon was determined as 0%; in the assay with INSRR it was 0%; in the assay on INSR, 1%; with IRAK1, 39%; in the assay on IRAK3 it was 0%; in the assay on IRAK4 it was 22%. Besides, the “%Inh” value is given as 9% in the assay on ITK; 22% in assay [1]; 0% in assay [2]; 9% in assay [3]; 0% in assay [4]; 34% in the assay with JNK1. Also, the “%Inh” value in the assay on JNK2 is given as 59%; in the assay on JNK3 it was 69%.
